In PubChem BioAssay (Tox21) one finds Potency data, which are given here for 24 compounds.

A short description of assay [1]: qHTS assay to identify small molecule agonists of the vitamin D receptor (VDR) signaling pathway - cell viability counter screen (AID 743224; active means well fitted curve in the direction sought with a large enough effect in the repeat runs; an effect the other way counts as inactive or inconclusive; further: nearly all actives have a fitted effect of over 50% in size; further: potency means the concentration at half of the fitted maximal effect). In short, it runs like this: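 Cells: VDR-bla, 2,000/well, settled 4 h. Treatment: compounds in DMSO, 16 h, 37C/5% CO2. Readout: CellTiter-Glo luminescence after 30 min RT.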
The nature of assay [2]: qHTS assay to identify small molecule antagonists of the vitamin D receptor (VDR) signaling pathway - cell viability counter screen (AID 743225; active means well fitted curve in the direction sought with a large enough effect in the repeat runs; an effect the other way counts as inactive or inconclusive; further: nearly all actives have a fitted effect of over 50% in size; further: potency means the concentration at half of the fitted maximal effect). In short, it runs like this:
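Cells (VDR-UAS-bla HEK 293T) are plated, rested 4 h at 37C, dosed with compound and 3 nM final 1-alpha,25-dihydroxy vitamin D3, and incubated 16 h. Viability is taken from CellTiter-Glo luminescence in the reporter wells.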
(Quantitative high-throughput screening tests each substance at several concentrations.)

Assay [3] in a line: qHTS assay to identify small molecule agonists of the NFkB signaling pathway - cell viability counter screen (AID 1159515). Further: series mostly up to about 61 µM; nearly all actives have a fitted effect of over 55% in size. Summed up: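 Cells are seeded (2,000 NFkB-bla ME-180 per well), rested overnight, and dosed with DMSO-dissolved compounds for 5 hr at 37 C. Viability is then read by CellTiter-Glo luminescence after 30 min at room temperature.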
A short description of assay [4]: qHTS assay to identify small molecule agonists of the endoplasmic reticulum stress response signaling pathway (AID 1159516; active means well fitted activation curve with a large enough effect in the signal ratio in the repeat runs, not every such curve was filed as active; the % refers to the signal ratio; further: potency means the concentration at half of the fitted maximal effect). In short, it runs like this: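 Cells are seeded at 1,500 per well and incubated overnight. Compounds in DMSO are added for 5 hr at 37 C, then beta-lactamase FRET substrate for 2 hr at room temperature, and fluorescence at 460 and 530 nm is measured.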

The nature of assay [5]: qHTS assay to identify small molecule agonists of the endoplasmic reticulum stress response signaling pathway - cell viability counter screen (AID 1159517). Further: nearly all actives have a fitted effect of over 50% in size. Further: potency means the concentration at half of the fitted maximal effect. Summed up: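 Steps: seed 1,500 ESRE-bla HeLa cells per well; incubate overnight at 37 C, 5% CO2; add compounds in DMSO for 5 hr; run FRET substrate 2 hr RT; add CellTiter-Glo, wait 30 min, read luminescence.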
Assay [6] in a line: qHTS assay to identify small molecule antagonists of the retinoid-related orphan receptor gamma (ROR-gamma) signaling pathway - cell viability counter screen (AID 1159520; active means well fitted curve in the direction sought with a large enough effect in the repeat runs; an effect the other way counts as inactive or inconclusive; further: nearly all actives have a fitted effect of over 50% in size). In short, it runs like this:
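Tet-on ROR gamma CHO cells were given compounds for 2 hr, then doxycycline hyclate at 1 uM final, and incubated 16 hr at 37 C. Viability was measured as ATP content by CellTiter-Glo luminescence.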

Assay [7] in a line: qHTS assay to identify small molecule agonists of the AP-1 signaling pathway - cell viability counter screen (AID 1159525). Further: nearly all actives have a fitted effect of over 55% in size. Summed up:
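Same-well cytotoxicity counter screen of the Tox21 10K library in ME-180 cells. The readout is ATP-dependent luminescence after 5 h compound treatment. Data are normalised to DMSO and tetra n-octyl ammonium bromide controls.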

Assay [8] can be described thus: qHTS assay to identify small molecule agonists of the AP-1 signaling pathway (AID 1159526).
For assay [9], the target named is Retinoic acid receptor RXR-alpha (Homo sapiens) (UniProt P19793). Description: qHTS assay to identify small molecule agonists of the RXR signaling pathway (AID 1159527). Further: nearly all actives have a fitted effect of over 35% in size. Further: potency means the concentration at half of the fitted maximal effect. Summed up:
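qHTS of the Tox21 10K library in GeneBLAzer RXR-alpha HEK 293T cells carrying a beta-lactamase reporter […]; 16 hr treatment, 9-cis retinoic acid as agonist control, FRET read-out.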

For assay [10], the target named is Nuclear receptor ROR-gamma (Homo sapiens) (UniProt P51449). Description: qHTS assay to identify small molecule antagonists of the retinoid-related orphan receptor gamma (ROR-gamma) signaling pathway (AID 1159521; active means well fitted curve in the direction sought with a large enough effect in the repeat runs; an effect the other way counts as inactive or inconclusive; further: nearly all actives have a fitted effect of over 50% in size; further: potency means the concentration at half of the fitted maximal effect). In short, it runs like this:
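RORγ antagonism is scored from reduced reporter luminescence in Tet-on CHO cells. Induction used 1 uM final doxycycline hyclate for 16 h at 37 C, following a 2 h compound exposure.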

The structures appear in SMILES notation. “And” between values parts separate entries of the source, which are not always exact repeats. Equal values may be shown once. Inconclusive results are not listed. Where a structure was tested more than once in an assay, its records may differ in their call. The source made the active and inactive calls. Unless noted, the call rests on the fitted dose curve.

Sequence of Retinoic acid receptor RXR-alpha (Homo sapiens) (P19793 whole entry, looked up): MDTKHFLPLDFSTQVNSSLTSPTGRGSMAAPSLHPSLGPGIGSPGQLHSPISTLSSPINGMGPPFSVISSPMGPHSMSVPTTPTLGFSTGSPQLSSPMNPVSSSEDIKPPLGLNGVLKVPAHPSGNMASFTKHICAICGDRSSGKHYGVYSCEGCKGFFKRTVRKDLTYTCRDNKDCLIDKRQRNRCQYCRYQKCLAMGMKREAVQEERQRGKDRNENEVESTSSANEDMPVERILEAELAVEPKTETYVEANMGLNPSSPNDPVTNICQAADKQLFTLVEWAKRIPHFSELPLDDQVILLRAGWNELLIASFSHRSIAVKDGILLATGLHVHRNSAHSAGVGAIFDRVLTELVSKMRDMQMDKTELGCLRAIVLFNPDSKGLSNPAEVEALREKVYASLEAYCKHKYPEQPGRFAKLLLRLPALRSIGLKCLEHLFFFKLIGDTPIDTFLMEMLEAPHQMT

Take `C=CC(C)(O)CCC=C(C)C` (stereo not given): the Potency result in [1], in assay [2], in assay [3], in [4], in assay [5] and in assay [6] was “inactive” each time. Also, the Potency result in assay [7] and in [8] was “inactive” in each case.
In the case of `COC(=O)CC(=O)OC`, the Potency entry in assay [1], in [3], in [4], in assay [5], in assay [6] and in [7] was “inactive” in each case. Moreover, the Potency result in [8] and in assay [9] was “inactive” each time.
Regarding `CN(Cc1cnc2nc(N)nc(N)c2n1)c1ccc(C(=O)N[C@@H](CCC(=O)O)C(=O)O)cc1`, the Potency in assay [1] was 30.9 nM (active) and 188 nM (active); in assay [2] it was 0.213 µM (active). Also, the Potency result in [3], in assay [4], in [5], in [6], in assay [10] and in assay [7] was “inactive” each time. Further, the Potency result in assay [8] was “inactive”.
Consider `CCOC(=O)C(C)Oc1ccc(Oc2cnc3cc(Cl)ccc3n2)cc1` (stereo not given), for which the Potency result in [1], in assay [2], in [3], in assay [4], in [5] and in assay [6] was “inactive” throughout. Also, the Potency result in assay [10], in assay [7] and in assay [8] was “inactive” throughout.
For `OCCNCCO`, the Potency result in assay [1], in assay [2], in assay [3], in assay [4], in assay [5] and in assay [6] was “inactive” each time. In addition, the Potency entry in assay [7] and in [8] was “inactive” throughout.
With `C=CCNCC=C`, the Potency entry in [1], in [2], in assay [3], in [4], in [5] and in assay [6] was “inactive” throughout. The Potency entry in [7], in [8] and in assay [9] was “inactive” in each case.
For `Cc1ccc(S(=O)(=O)O)cc1C`, the Potency entry in [1], in assay [2], in assay [3], in assay [4], in assay [5] and in assay [6] was “inactive” in each case. Also, the Potency entry in assay [7] and in [8] was “inactive” each time. The Potency result in [9] is “inactive and 9.77 µM (active)”.
As to `CC/C(=C(/CC)c1ccc(O)cc1)c1ccc(O)cc1`, the Potency in assay [1] is 24.3 µM (active); in [5] it was 54.9 µM (active) and inactive. The Potency result in assay [2], in [3], in assay [4], in assay [6], in assay [7] and in assay [8] was “inactive” each time. Also, the Potency result in [9] was “inactive”.
`CC/C=C\C/C=C\C/C=C\CCCCCCCC(=O)O`: the Potency entry in assay [1] was “inactive and 49 µM (active)”. The Potency entry in assay [3], in assay [4], in [5], in [6], in assay [10] and in [7] was “inactive” each time. Moreover, in assay [8], the Potency entry is “inactive”.
For `C[C@]12CC[C@@H]3c4ccc(O)cc4CC[C@H]3[C@@H]1CC[C@H]2O`, the Potency result in assay [1], in assay [2], in assay [3], in assay [4], in [5] and in [6] was “inactive” throughout. In assay [7], the Potency result was “inactive”. Further, the Potency in assay [10] was 17.5 µM (active).
`C1CN(SSN2CCOCC2)CCO1`: the Potency result in assay [1], in assay [2], in assay [3], in [4], in assay [5] and in [7] was “inactive” throughout.
With `CCCCCCCCCCCCCO`, the Potency result in [1], in assay [3], in [4], in assay [5], in assay [6] and in assay [7] was “inactive” each time. In addition, the Potency entry in assay [8] and in assay [9] was “inactive” throughout.
For the compound `OC[C@H]1O[C@@H]2O[C@H]3[C@H](O)[C@@H](O)[C@@H](O[C@H]4[C@H](O)[C@@H](O)[C@@H](O[C@H]5[C@H](O)[C@@H](O)[C@@H](O[C@H]6[C@H](O)[C@@H](O)[C@@H](O[C@H]7[C@H](O)[C@@H](O)[C@@H](O[C@H]1[C@H](O)[C@H]2O)O[C@@H]7CO)O[C@@H]6CO)O[C@@H]5CO)O[C@@H]4CO)O[C@@H]3CO`, the Potency result in assay [1], in assay [4], in [5], in assay [6], in assay [10] and in assay [7] was “inactive” throughout. The Potency result in assay [8] is “inactive”.
With `NC[C@H](O)c1ccc(O)c(O)c1`, the Potency result in assay [1], in [2], in assay [4], in assay [5], in assay [6] and in assay [10] was “inactive” throughout. Moreover, the Potency entry in [7], in [8] and in assay [9] was “inactive” each time.
As for `CN(C)C`, the Potency entry in [1], in assay [4], in assay [5], in [6], in [7] and in assay [8] was “inactive” each time. Further, in [9], the Potency entry is “inactive”.
Consider `O=C(O)CCCC(=O)O`, for which the Potency entry in [1], in assay [4], in assay [5], in assay [6], in assay [10] and in assay [7] was “inactive” throughout. Moreover, the Potency result in [8] and in assay [9] was “inactive” each time.
As for `NCCN`, the Potency result in assay [1], in assay [2], in assay [4], in assay [5], in [6] and in assay [7] was “inactive” throughout. In addition, the Potency entry in [8] and in [9] was “inactive” in each case.
With `OC[C@@H](O)[C@@H](O[C@@H]1O[C@H](CO)[C@H](O)[C@H](O)[C@H]1O)[C@H](O)[C@@H](O)CO`, the Potency entry in [1], in assay [4], in assay [5], in assay [6], in assay [10] and in assay [7] was “inactive” in each case. Moreover, the Potency result in [8] and in [9] was “inactive” each time.
As to `C=CCCCCCCCCCC`, the Potency result in assay [1], in assay [2], in [4], in [5], in assay [6] and in assay [10] was “inactive” throughout. For the same compound, the Potency result in assay [7], in assay [8] and in assay [9] was “inactive” each time.
For `c1ccc2cc3ccccc3cc2c1`, the Potency entry in assay [1], in assay [2], in assay [5], in [6], in assay [10] and in assay [7] was “inactive” each time. For the same compound, the Potency result in assay [8] and in assay [9] was “inactive” throughout. Also, the Potency in assay [4] is 56.7 µM (active).
Take `CC(=O)O[C@]1(C(C)=O)CC[C@H]2[C@@H]3C=C(C)C4=CC(=O)CC[C@]4(C)[C@H]3CC[C@@]21C`: the Potency entry in assay [1], in assay [2], in assay [4], in [5], in [6] and in [7] was “inactive” throughout. The Potency result in assay [8] was “inactive”. Further, the Potency in assay [10] is 21.7 µM (active).
For the compound `COc1ccc2nc(N)sc2c1`, the Potency entry in [1], in assay [4], in assay [5], in [6], in [10] and in assay [7] was “inactive” in each case. The Potency entry in assay [8] was “inactive”.
Take `ClC/C=C/CCl`: the Potency entry in [1], in assay [2], in assay [4], in [5], in [6] and in assay [7] was “inactive” in each case. Further, the Potency entry in assay [8] and in [9] was “inactive” each time.
As for `C[C@]12C=CC(=O)C=C1CC[C@H]1[C@@H]3C[C@@H](O)[C@](O)(C(=O)CO)[C@@]3(C)C[C@H](O)[C@@]12F`, the Potency entry in [1], in [4], in [5], in [6], in assay [10] and in assay [7] was “inactive” each time. For the same compound, the Potency result in [8] and in [9] was “inactive” throughout.
